Assay results: PubChem BioAssay (NCATS)
Several values for one entry are separate records, joined by “and”; a condition that tells them apart may be missing. Identical values can stand only once. A number with no mark means an inactive call. Inconclusive results are not listed. Where a call stands in place of a potency, no number is given. Activity calls are given as the source filed them. Unless noted, calls follow the shape of the dose curve; as a rule, active = well fitted curve in the direction sought with a large enough effect; inconclusive = small, poorly fitted or top-dose-only effect, or another doubt; inactive = no such curve, though single readings can be large; an effect the other way counts as inactive or inconclusive.

Legend:
[1] = qHTS for Activators of Parkin Expression: LOPAC Validation Assay (FLuc Reporter) (AID 720573)
Summary of the method: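 Neuronal cell line stably expressing FLuc/NLuc coincidence reporter under the Parkin promoter, 1,500 cells/well, dosed 24 h after seeding in 7-point series for 24 h at 37 C. FLuc luminescence read; normalized to DMSO and positive control (100%).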

[2] = molecular target: T1, Hexokinase-4 (Homo sapiens) + Glucokinase regulatory protein (Homo sapiens) (UniProt P35557+Q14397); experiment: qHTS assay for inhibitors of recombinant human GCK-GKRP interaction: Diaphorase-coupled assay (AID 743205)
Summary of the method: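 Compounds pre-incubated 20 min with substrate, then 10 nM GST-GCK with 10 nM FLAG-GKRP added. GCK activity coupled via G6PDH and diaphorase to resorufin (5 mM glucose, 0.4 mM ATP, 0.15 mM NADP+, pH 7.6), read kinetically over 30 minutes at Ex 525/Em 590 nm.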

[3] = molecular target: T1, Hexokinase-4 (Homo sapiens) + Glucokinase regulatory protein (Homo sapiens); experiment: qHTS assay for inhibitors of recombinant human GCK-GKRP interaction: ADP-Glo assay (AID 743206)
Summary of the method: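 GST-GCK and FLAG-GKRP (15 nM each in the dispensed mix, with 2 uM S6P) react with 0.4 mM ATP and 5 mM glucose (final) in Hepes pH 7.6 for 60 min at room temperature. ADP is measured by ADP-Glo luminescence.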

[4] = molecular target: T1, Hexokinase-4 (Homo sapiens) + Glucokinase regulatory protein (Homo sapiens); experiment: qHTS assay for inhibitors of recombinant human GCK-GKRP interaction: HTRF assay (AID 743207)
Summary of the method: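 HTRF binding of 5 nM GST-GCK and 5 nM FLAG-GKRP with 2 uM S6P in pH 7.1 Hepes buffer (MgCl2, KCl, DTT, Tween 20, BSA). Anti-FLAG XL665 and anti-GST donor added, 60 min at room temperature; 665/615 nm read, normalized to with- and without-GCK controls.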

[5] = qHTS Assay for Identifying Gametocytocidal Compounds (AID 743244); also: potency is read from the fitted curve at half-maximal effect;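 as to max response: actives lower the fluorescent signal which means gametocytes are killed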; details: P. falciparum 3D7 stage III-V gametocytes, alamarBlue, 72 h; max response: stronger effect = lower value
Summary of the method: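 A resazurin-based viability read-out was applied to mature P. falciparum gametocytes: 72 h compound treatment, then 24 h dye incubation, with falling fluorescence signalling gametocytocidal effect.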

[6] = qHTS assay for small molecule agonists of the antioxidant response element (ARE) signaling pathway measured by Nrf2-dependant transcriptional activity (AID 720636; active = well fitted curve in the direction sought with a large enough effect in the repeat runs; an effect the other way counts as inactive or inconclusive;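 also: HepG2 cells with an ARE-driven luciferase reporter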)
Summary of the method: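 ONE-Glo luminescence, read 30 min after reagent addition at room temperature, reflected ARE reporter activity in HepG2 cells that had been incubated with compound for 16 hr at 37 C in 1% dialyzed FBS.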

[7] = qHTS assay for small molecule agonists of the antioxidant response element (ARE) signaling pathway measured by Nrf2-dependant transcriptional activity - cell viability counter screen (AID 720653; active = well fitted curve in the direction sought with a large enough effect in the repeat runs; an effect the other way counts as inactive or inconclusive); details: ARE-bla HepG2 viability, CellTiter-Glo ATP luminescence, 16 h; max response: stronger effect = lower value
Summary of the method: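 Cytotoxicity counter screen: intracellular ATP quantified by CellTiter-Glo luminescence in the same ARE-bla HepG2 plates, after 16 h compound exposure and a 2 h beta-lactamase substrate step.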

[8] = qHTS assay for cell viability of HEK293 cells (AID 743288); details: ATP luminescence (CellTiter-Glo), 18 h, stronger effect = lower value; also: nearly all actives have a fitted effect of over 50% in size
Summary of the method: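 Parental HEK293 cells, 2,000 per well, preincubated at least 5 h at 37 C, then exposed to compounds in DMSO for 18 h at 37 C. Viability by CellTiter-Glo ATP luminescence after 30 min at room temperature.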

[9] = qHTS assay for cell viability of the p53RE-bla HCT-116 cell line (AID 743292); also: nearly all actives have a fitted effect of over 55% in size
Summary of the method: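 After plating at 4,000 cells per well and a 5 h rest at 37 C, HCT-116 cells carrying p53RE-bla received test chemicals in DMSO. Sixteen hours later at 37 C, CellTiter-Glo was added and luminescence recorded following 30 min at room temperature.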

[10] = qHTS assay for small molecule antagonists of the retinoid-related orphan receptor gamma (ROR-gamma) signaling pathway - cell viability counter screen (AID 720652; active = well fitted curve in the direction sought with a large enough effect in the repeat runs; an effect the other way counts as inactive or inconclusive;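 also: CHO reporter cells with doxycycline-induced ROR-gamma expression; series mostly up to about 92 µM; compound exposure lasted 16 hr before ATP read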)
Summary of the method: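 CHO cells carrying TET-inducible ROR and RORE-luciferase reporter, plated 5 hr, then dosed with compound plus doxycycline. After 16 hr at 37 C, viability read as intracellular ATP by CellTiter-Glo luminescence.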

T1 sequence (P35557 whole entry, looked up): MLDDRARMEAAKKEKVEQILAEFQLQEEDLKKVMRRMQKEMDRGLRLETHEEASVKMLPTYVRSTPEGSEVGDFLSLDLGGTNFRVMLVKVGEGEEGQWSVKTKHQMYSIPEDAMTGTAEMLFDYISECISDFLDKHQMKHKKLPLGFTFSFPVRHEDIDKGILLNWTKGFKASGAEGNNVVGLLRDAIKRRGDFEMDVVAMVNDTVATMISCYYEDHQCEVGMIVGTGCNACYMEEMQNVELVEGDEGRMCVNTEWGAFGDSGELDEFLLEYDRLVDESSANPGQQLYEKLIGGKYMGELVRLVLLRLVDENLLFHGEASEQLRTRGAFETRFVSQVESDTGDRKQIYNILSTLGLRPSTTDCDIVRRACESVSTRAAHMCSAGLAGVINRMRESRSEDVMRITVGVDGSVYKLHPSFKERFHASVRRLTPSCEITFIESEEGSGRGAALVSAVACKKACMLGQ
T1 sequence (Q14397 whole entry, looked up): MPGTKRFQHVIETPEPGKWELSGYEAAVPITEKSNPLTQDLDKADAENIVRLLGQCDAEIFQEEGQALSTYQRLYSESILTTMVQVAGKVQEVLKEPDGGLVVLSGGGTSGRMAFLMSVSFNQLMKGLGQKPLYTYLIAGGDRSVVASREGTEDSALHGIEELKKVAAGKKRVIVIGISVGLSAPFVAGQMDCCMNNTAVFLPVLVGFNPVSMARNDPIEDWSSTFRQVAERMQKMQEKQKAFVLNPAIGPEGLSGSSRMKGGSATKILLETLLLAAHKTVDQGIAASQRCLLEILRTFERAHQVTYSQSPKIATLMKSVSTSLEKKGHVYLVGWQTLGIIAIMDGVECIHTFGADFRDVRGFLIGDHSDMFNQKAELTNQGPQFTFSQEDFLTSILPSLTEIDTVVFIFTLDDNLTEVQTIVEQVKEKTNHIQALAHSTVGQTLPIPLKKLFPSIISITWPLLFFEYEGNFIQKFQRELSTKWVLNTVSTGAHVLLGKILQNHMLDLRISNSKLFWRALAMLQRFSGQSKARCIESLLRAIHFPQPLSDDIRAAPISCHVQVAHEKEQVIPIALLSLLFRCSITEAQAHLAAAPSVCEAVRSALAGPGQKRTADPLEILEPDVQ

Row | Structure (SMILES) | outcome [1] | outcome [2] | outcome [3] | outcome [4] | max response [5] | outcome [6] | max response [7] | max response [8] | Potency [9] | Potency [5] | Potency [10]
1 | CC(CN(C)C)CN1c2ccccc2CCc2ccccc21 (configuration not stated) | inactive | inactive | inactive | inactive | 4.34% |  |  |  |  |  | 
2 | CNCCCC1c2ccccc2C=Cc2ccccc21 | inactive | inactive | inactive | inactive |  |  |  |  |  |  | 
3 | CCCn1cnc2c1c(=O)n(CCCCC(C)=O)c(=O)n2C | inactive | inactive | inactive | inactive | -8.62% and 26.7% |  |  |  |  |  | 
4 | CC(=O)OCC(=O)[C@@]1(O)CC[C@H]2[C@@H]3CCC4=CC(=O)CC[C@]4(C)[C@H]3C(=O)C[C@@]21C | inactive | inactive | inactive | inactive | -5.84% |  |  |  |  |  | 
5 | Nc1ncnc2c1ncn2[C@@H]1O[C@H](CO)[C@@H](O)[C@H]1O | inactive | inactive | inactive | inactive | -0.147% and 30.2% |  |  |  |  |  | 
6 | N=c1c[n+](N2CCOCC2)[n-]o1 | inactive | inactive | inactive | inactive | 8.18% |  |  |  |  |  | 
7 | C=Cc1c(C)c2cc3[nH]c(cc4nc(cc5nc(cc1[nH]2)C(C)=C5CCC(=O)O)C(CCC(=O)O)=C4C)c(C)c3C=C | inactive | inactive | inactive | inactive | 11.4% and 22% |  |  |  |  |  | 
8 | C[C@]12CC[C@@H]3c4ccc(O)cc4CC[C@H]3[C@@H]1CCC2=O | inactive | inactive | inactive |  | -6.45% and 30.5% | inactive | -0.718% | -13% | inactive |  | 
9 | C#CCN(C)Cc1ccccc1 | inactive | inactive | inactive | inactive | 14.1% and 13.7% |  |  |  |  |  | 
10 | CN(C)CCCN1c2ccccc2Sc2ccc(Cl)cc21 | inactive | inactive | inactive | inactive |  | inactive |  | -23.7% | inactive |  | 
11 | Cc1cc(N)c2ccccc2[n+]1CCCCCCCCCC[n+]1c(C)cc(N)c2ccccc21 | inactive | inactive | inactive | inactive |  |  |  |  |  | 3.98 µM (active) | 
12 | CC(C)(C)c1onc(OCP(=O)(O)O)c1CC(N)C(=O)O (configuration not stated) | inactive | inactive | inactive | inactive | 18.1% |  |  |  |  |  | 
13 | CC(C)NC[C@H](O)c1ccc(O)c(O)c1 | inactive | inactive | inactive | inactive | -9.19% and 21.1% |  |  |  |  |  | 
14 | COc1ccc(Cl)cc1C(=O)NCCc1ccc(S(=O)(=O)NC(=O)NC2CCCCC2)cc1 | inactive | inactive | inactive | inactive | 54% and 5.04% | inactive | -18.1% | -4.82% | inactive |  | 
15 | CNCCC(Oc1ccc(C(F)(F)F)cc1)c1ccccc1 (configuration not stated) | inactive | inactive | inactive | inactive |  |  |  |  |  |  | 
16 | NC(=O)c1ncn([C@@H]2O[C@H](CO)[C@@H](O)[C@H]2O)n1 | inactive | inactive | inactive | inactive | -2.06% and 29.2% | inactive | -11.8% | -7.49% | inactive |  | 
17 | CCN(CC)CCOC(=O)C1(C2CCCCC2)CCCCC1 | inactive | inactive | inactive | inactive | 0.472% and 32.4% |  |  |  |  |  | 
18 | NC(N)=NCCC[C@H](N)C(=O)O | inactive | inactive | inactive | inactive | -1.84% and -1.95% |  |  |  |  |  | 
19 | CC(C)(C(=O)O)c1ccc(C(O)CCCN2CCC(C(O)(c3ccccc3)c3ccccc3)CC2)cc1 (configuration not stated) | inactive | inactive | inactive | inactive | -3.24% and 8.77% |  |  |  |  |  | 
20 | C[C@]12C[C@H](O)[C@H]3[C@@H](CCC4=CC(=O)CC[C@@]43C)[C@@H]1CC[C@@H]2C(=O)CO | inactive | inactive | inactive | inactive | -3.84% and -1.24% | inactive | -15.9% and -13% | -14.2% and 1.25% | inactive |  | inactive
21 | CNC(=O)Oc1ccc2c(c1)[C@]1(C)CCN(C)[C@@H]1N2C | inactive |  | inactive | inactive |  | inactive | -1.23% | -7.46% | inactive |  | 
22 | CN1CCN(C2Cc3ccccc3Sc3ccc(Cl)cc32)CC1 (configuration not stated) | inactive | inactive | inactive | inactive |  |  |  |  |  |  | 
23 | NC1CCN(c2cccc(Cl)n2)CC1 | inactive | inactive | inactive | inactive | 1.41% and 17.3% |  |  |  |  |  | 
24 | CSc1ccc2c(c1)N(CCC1CCCCN1C)c1ccccc1S2 (configuration not stated) | inactive | inactive | inactive | inactive |  |  |  |  |  | 2.51 µM (active) | 
